From PubChem BioAssay (NCATS)
Inconclusive results are not listed. Entries that show only a call come without a potency. Calls of active or inactive are those of the source. Calls follow the shape of the dose curve; as a rule, active = well fitted inhibition curve with a large enough effect; inconclusive = small, poorly fitted or top-dose-only effect; inactive = no such curve, though single readings can be large or run the other way.

Biological target: Tumor susceptibility gene 101 protein (Homo sapiens) (UniProt Q99816)
Test: qHTS Assay for Iinhibitors of HIV-1 Budding by Blocking the Interaction of PTAP/TSG101: Hit Validation (AID 651600); also: nearly all actives have a fitted effect of over 70% in size
Settings: PTAP peptide/TSG101 UEV interaction, biochemical assay; series mostly up to 57.5 µM
Method in brief: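 Fluorescence polarization binding assay: Tsg101 binding domain (10 uM final) pre-dispensed with compounds, then FITC-labeled PTAP-motif peptide (50 nM final) added; 20 min at r.t. in HEPES pH 7.5 buffer with NaCl, Tween 20, EDTA, TCEP.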
Potency is read from the fitted curve at half-maximal effect.

Sequence of Tumor susceptibility gene 101 protein (Homo sapiens) (Q99816 whole entry, looked up): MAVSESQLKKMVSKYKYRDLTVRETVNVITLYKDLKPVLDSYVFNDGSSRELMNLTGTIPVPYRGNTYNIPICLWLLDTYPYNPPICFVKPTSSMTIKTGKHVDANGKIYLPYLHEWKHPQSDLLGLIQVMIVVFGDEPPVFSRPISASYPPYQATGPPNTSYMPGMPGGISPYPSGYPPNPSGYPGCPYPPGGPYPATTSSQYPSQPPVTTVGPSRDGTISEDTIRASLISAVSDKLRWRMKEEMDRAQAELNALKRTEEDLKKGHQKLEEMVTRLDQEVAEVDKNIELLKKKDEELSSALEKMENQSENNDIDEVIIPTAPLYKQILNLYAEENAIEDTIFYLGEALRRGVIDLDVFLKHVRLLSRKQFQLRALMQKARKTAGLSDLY

SMILES	Potency
N#Cc1c(C#N)c(O)c2ccccc2c1O	inactive
COc1cc(C2C=C(c3cccs3)Nc3ncnn32)cc(OC)c1OC (stereo not given)	inactive
Oc1oc(-c2ccccc2)nc1C=Nc1cccc2ccccc12	inactive
COc1ccc(CCn2c(=N)c(S(=O)(=O)c3ccc(Cl)cc3)cc3c(=O)n4ccccc4nc32)cc1	6.51 µM (active)
Cc1cccc(NC(=S)NCCC(c2ccccc2)c2ccccc2)c1	inactive
C#CCn1cc(C=C2C(=O)c3ccccc3C2=O)c2ccccc21	inactive
CC1CC(C)CN(C(=O)c2ccc3c(c2NCCO)C(=O)c2ccccc2C3=O)C1 (stereo not given)	inactive
Cc1ccccc1-c1ccc(/C=C2/SC(N3CCOCC3)=NC2=O)o1	inactive
Cn1cc(/C=C(\C#N)C(=O)Nc2ccccc2O)c2ccccc21	inactive
O=C(NCc1cc(C(F)(F)F)ccc1Cl)c1cccc2c1C(=O)c1ccc(N3CCC(Cc4ccccc4)CC3)cc1S2(=O)=O	13 µM (active)
CN1CC=C2C(C#N)=C(N)C(C#N)(C#N)[C@H](c3ccoc3)[C@H]2C1	inactive
CCC1CCCCN1C(=O)c1cc2cc(Br)ccc2oc1=O (stereo not given)	inactive
COc1ccc(-c2cc(C(F)(F)F)c3c(N)c(C(=O)NCCSC)sc3n2)cc1	inactive
Cc1ccc(-c2nc(C=Nc3ccc(O)cc3)c(O)o2)cc1	inactive
CC(=O)c1ccc(N2C(=O)C3C(C2=O)C(C(=O)c2ccc(Cl)cc2)N2CCCC32)cc1 (stereo not given)	inactive
CC[C@@]1(C(=O)OC)N[C@H](CN(C)C(=O)c2ccc(C)cc2)[C@@H]2C(=O)N(Cc3ccccc3)C(=O)[C@@H]21	inactive
O=C1c2cccc3c([N+](=O)[O-])ccc(c23)C(=O)N1c1ccc(Cl)cn1	inactive
Cn1c(=O)c2[nH]c(COc3ccccc3)nc2n(C)c1=O	inactive
O=C1C=CC(=O)c2c(O)c(CO)c(CO)c(O)c21	inactive
CCOc1ccc(NC(=O)N(C2CCCCC2)C(C)c2ccncc2)cc1 (stereo not given)	inactive

SMILES	Potency
O=C(NCc1cccc(F)c1)c1cccc2c1C(=O)c1ccc(N3CCC(Cc4ccccc4)CC3)cc1S2(=O)=O	10.3 µM (active)
Cn1c(=O)c(NCCc2ccccc2)c2c3c(cccc31)C(=O)c1ccccc1-2	2.59 µM (active)
Nc1c(C(=O)C2CC2)sc2nc(-c3ccccc3)cc(C(F)(F)F)c12	inactive
Cc1cc2c(cc1C)NC(c1c(C)n(C)n(-c3ccccc3)c1=O)C1=C(CC(C)(C)CC1=O)N2 (stereo not given)	inactive
CN(C)CCNc1ccc2ncn3c4ccc(O)cc4c(=O)c1c23	8.19 µM (active)
CC1(C)CC(=O)C2=C(C1)OC(N)=C(C#N)C2c1cc2c(cc1[N+](=O)[O-])OCO2 (stereo not given)	inactive
CCOC(=O)C1CCCN(c2nc3ccccc3nc2C(C#N)C(=O)NCc2ccccc2)C1 (stereo not given)	inactive
CCCN(CCC)S(=O)(=O)c1ccc(C(=O)OCCN2C(=O)c3cccc4c(N5CCOCC5)ccc(c34)C2=O)cc1	18.3 µM (active)
O=[n+]1c2c(n([O-])c3cc(F)c(N4CCCC4)cc31)CCC2	13 µM (active)
CCN(CC)CCCNc1ccc2ncn3c4ccc(O)cc4c(=O)c1c23	4.61 µM (active)
Cn1c(=O)c(Nc2ccc(Cl)cc2)c2c3c(cccc31)C(=O)c1ccccc1-2	10.3 µM (active)
CC1=CC(=C(C#N)c2nc3ccccc3s2)C=C(C)N1CC1CCCO1 (stereo not given)	16.3 µM (active)
CC(=O)Nc1ccc(N=Cc2c(O)ccc3ccccc23)cc1	29.1 µM (active)
COc1ccc(C2C(C(=O)c3cccs3)=C(O)C(=O)N2c2nnc(C)s2)cc1OC (stereo not given)	6.51 µM (active)
O=C(NCc1ccccc1Br)c1cccc2c1C(=O)c1ccc(N3CCC(Cc4ccccc4)CC3)cc1S2(=O)=O	inactive
ClCc1nc2ccccc2n1Cc1ccccc1	inactive
NC(=O)c1ccccc1NCC(=O)c1ccc(F)cc1	inactive
COc1ccccc1N1C(C)=CC(=C(C#N)c2nc3ccccc3s2)C=C1C	25.9 µM (active)
c1ccc2c(c1)CCCN2Cc1nnnn1CC1CCCO1 (stereo not given)	inactive
Cc1c(C(=O)Nc2cccc(C(F)(F)F)c2)sc2nc3n(c(=O)c12)CCCC3	inactive
